Data from PubChem BioAssay AID880 (National Center for Advancing Translational Sciences (NCATS), 2007).
About 1,000 (0.43%) of roughly 230,000 compounds were called active. The entries come from a sample that favours actives as a whole. Where a call stands in place of a potency, no number is given. Values without a mark were called inactive. The call rests on the fitted dose curve; in most records, active means well fitted inhibition curve with a large enough effect (not every such curve was filed as active); inactive means no such curve, though single readings can be large or run the other way.

Each compound was assayed against Guanine nucleotide-binding protein G(i) subunit alpha-1 (Homo sapiens) (UniProt P63096) (assay: qHTS Assay for Inhibitors of RGS12 GoLoco Motif Activity (Red Fluorophore)). Conditions: Gai1:RGS12 GoLoco peptide FP, rhodamine, 10 min; series mostly up to 61.6 µM.
Sequence of Guanine nucleotide-binding protein G(i) subunit alpha-1 (Homo sapiens) (P63096 whole entry, looked up): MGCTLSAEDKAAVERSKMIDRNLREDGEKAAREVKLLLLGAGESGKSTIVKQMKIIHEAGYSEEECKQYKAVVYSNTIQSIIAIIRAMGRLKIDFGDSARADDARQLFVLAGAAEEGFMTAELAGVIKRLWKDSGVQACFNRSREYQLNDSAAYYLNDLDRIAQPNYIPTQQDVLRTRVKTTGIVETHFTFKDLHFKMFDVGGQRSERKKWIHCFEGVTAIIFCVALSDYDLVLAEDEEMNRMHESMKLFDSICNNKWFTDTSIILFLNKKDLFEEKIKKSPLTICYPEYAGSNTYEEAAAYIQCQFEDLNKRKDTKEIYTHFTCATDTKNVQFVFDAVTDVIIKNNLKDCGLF
Further: nearly all actives have a fitted effect of over 30% in size.
Potency means the concentration at half of the fitted maximal effect.

Compound	Potency	activity, negative = inhibition
CC(C)(C)NC(=O)c1ccc(Cn2cc(C(F)(F)F)ccc2=O)cc1	inactive	
O=c1[nH]c2c(c(=O)n1Cc1ccccc1)CCC2	inactive	
COC(C(=O)Nc1ccc(S(=O)(=O)Nc2ccc(C)c(C)c2)cc1)c1ccccc1 (stereo unspecified)	inactive	
COC(=O)/C=C\C(=O)Nc1cccc([N+](=O)[O-])c1	0.891 µM (active)	
CCOC(=O)C1CCCN(C(=O)COc2ccc(N(C)S(=O)(=O)c3ccc(C)cc3)cc2)C1 (stereo unspecified)	inactive	
COC(=O)CCCCCN1C(=O)NC(c2ccc(-c3ccccc3)cc2)C(C(=O)OCc2ccccc2)=C1C (stereo unspecified)	inactive	
COc1cccc(NC(=O)CN(C)C(=O)/C=C/c2cc(OC)ccc2OC)c1	inactive	
CC(O)COc1ccccc1 (stereo unspecified)	inactive	
Cc1ccccc1C1=N/C(=C/c2cccnc2)C(=O)O1	inactive	
COc1ccc(/C=C(\C#N)C(=O)NCCCn2ccnc2)cc1	inactive	
CCOC(=O)C1=C(C(=O)OCC)C(C(=O)OCC)N(S(=O)(=O)C(F)(F)F)c2ccccc21 (stereo unspecified)	inactive	
CC(=O)Nc1cccc([N+](=O)[O-])c1	inactive	
O=[N+]([O-])c1cc(S(=O)(=O)CCCN2CCOCC2)ccc1F	inactive	
CCOc1ccc(C(O)Cn2c(=N)n(CCN3CCCCC3)c3ccccc32)cc1 (stereo unspecified)	inactive	
CCn1c(=O)c2cc(C(=O)Nc3cccc(C(C)=O)c3)sc2c2ccccc21	inactive	
CN(C)/C(CN1CCCCC1)=C1\N=C(c2ccccc2)OC1=O	inactive	
CN(C)C(=O)c1coc2nc3ccccc3nc12	inactive	
Cc1nc(-c2ccccc2)sc1C(=O)/C=C/N(C)C	inactive	
Cc1ccc(C(=O)N/C(=C/c2ccco2)C(=O)NCCc2c[nH]c3ccccc23)cc1C	inactive	
CC(C)=CCC[C@]1(C)[C@@H](CC=C(C)C)C[C@@]2(CC=C(C)C)C(=O)[C@]1(C(=O)C(C)C)C(=O)C(CC=C(C)C)=C2O	inactive	
COC1(C2=NCCN2)COc2ccccc2O1 (stereo unspecified)	inactive	
Cc1ccccc1CC1(CO)CCCN(Cc2ccc3c(c2)OCCO3)C1 (stereo unspecified)	inactive	
CCN1/C(=C/C(=S)Nc2ccccc2)Sc2ccccc21	inactive	
O=c1[nH]cnc2c1c(-c1ccccc1)cn2-c1ccc(F)cc1	inactive	

Compound	Potency	activity, negative = inhibition
O=C1CC(c2ccccc2)=NN1c1ccc([N+](=O)[O-])cc1	inactive	
N#Cc1ccccc1CN1C(=O)S/C(=C/c2cccn2-c2cccc(C(=O)O)c2)C1=O	inactive	
N=C1C(c2nc3ccccc3s2)=C(O)CN1NC(=O)c1ccc([N+](=O)[O-])cc1	inactive	
CCc1nnc(NC(=O)c2c(O)c3c([nH]c2=O)CCCC3)s1	inactive	
COc1ccc(-c2nc(CS(=O)CC(=O)N3CCc4ccccc4C3)c(C)o2)cc1 (stereo unspecified)	inactive	
C[n+]1ccc(/C=C/c2c[nH]c3ccccc23)cc1	0.562 µM (active)	
Clc1ccc(CSc2nnc3c(n2)[nH]c2ccccc23)cc1	inactive	
C[N+]1(CCNC(=O)/C=N/O)CCCCC1	12.6 µM (active)	
CC1(C)C=CC(=O)[C@]2(C)C1CC(=O)[C@]1(C)C2CC[C@@]2(C)C(c3ccoc3)OC(=O)C3OC321 (stereo partly specified)	inactive	
CC1=C/C(=N\S(=O)(=O)c2ccccc2)C(C(C)C)=CC1=O	inactive	
O=c1[nH]c(=O)c2nc3ccccc3nc2[nH]1	inactive	
C=CC(=O)OCCOCCOCCOCCOC(=O)C=C	inactive	
Cc1ccc(NC(=O)CN2CCCCC2)c2c1CC(C)(C)O2	inactive	
Cc1nn(-c2cc(Cl)ccc2N)c(=O)c2ccccc12	inactive	
OCC(CO)NC1C[C@](O)(CO)[C@@H](O)[C@H](O)[C@H]1O (stereo partly specified)	inactive	
O=C1NC(c2ccc(-c3ccccc3[N+](=O)[O-])o2)C(C(=O)c2ccc(Cl)cc2)C(O)(C(F)(F)F)N1 (stereo unspecified)	inactive	
CCOC(=O)c1ccc(NC(=O)CSc2nnc(COc3ccccc3OC)n2C)cc1	inactive	
Cc1ccc(-c2ncc(Cl)cc2-c2ccc(S(C)(=O)=O)cc2)cn1	inactive	
Nc1ccc2nc3c(=O)[nH]c(=S)[nH]c3nc2c1	14.1 µM (active)	
O=C(NCc1ccco1)O[C@@H]1C(=O)c2cc(Br)ccc2O[C@H]1c1ccc2c(c1)OCO2	inactive	
COc1ccc(CC(=O)N2N=C(C)CC2(O)C(F)(F)F)cc1 (stereo unspecified)	inactive	
N#C/C(=C\c1ccc(-c2cccc([N+](=O)[O-])c2)o1)C(=O)NCCN1CCOCC1	inactive	
CCOC(=O)C1(CC2CCCCO2)CCN(Cc2nc(-c3cccs3)oc2C)CC1 (stereo unspecified)	inactive	
CC(N)(C(=O)O)c1ccc(-c2nn[nH]n2)cc1 (stereo unspecified)	inactive	

Compound	Potency	activity, negative = inhibition
Cc1ccc(S(=O)(=O)c2ccc(Oc3ccccc3)cc2)cc1	inactive	
COc1ccc(-c2nc(CS(=O)CC(=O)NCc3cccnc3)c(C)o2)cc1OC (stereo unspecified)	inactive	
Cc1ccnc(Nc2nc3ccccc3s2)n1	inactive	
CCc1ccc(-n2c(SCc3cc(=O)n4cc(Br)ccc4n3)nc3[nH]ncc3c2=O)cc1	inactive	
CCCCOC(=O)Cn1c(=O)n(CC(=O)OCCCC)c2cc(C)ccc21	inactive	
Cc1cc(C)cc(NC(=S)NCc2ccc(F)cc2)c1	inactive	
NC1CCN(O)C1=O (stereo unspecified)	inactive	
Cc1ccccc1Cn1c2ccccc2c2cnn(CC(=O)NCc3ccco3)c(=O)c21	inactive	
CC(=O)OC1C([N+]2(C)CCCCC2)C[C@H]2C3CC[C@H]4C[C@H](OC(C)=O)C([N+]5(C)CCCCC5)CC4(C)C3CCC12C (stereo partly specified)	inactive	
CC(=O)[C@H](C(c1ccccc1)N1CCOCC1)N1CCOCC1 (stereo partly specified)		-7.72% [at 14.2 µM]
CC/C=C\C/C=C\C/C=C\C/C=C\C/C=C\C/C=C\CCC(=O)NCCc1ccc(O)c(O)c1	inactive	
CCOC(=O)C1=C(C)c2ccccc2OC1(C)C(=O)OCC (stereo unspecified)	inactive	
CCCCNC(=O)Nc1c(C)cc(SC#N)cc1C	inactive	
O=c1[nH]n(-c2ccc([N+](=O)[O-])cc2)c(=O)c2ccccc12	14.1 µM (active)	
Cc1ccccc1-n1nnnc1SCCCC(=O)c1ccc(F)cc1	inactive	
O=C(OCc1ccccc1)c1ccc(O)cc1	inactive	
O=C(CSc1nc(-c2ccccc2)cs1)Nc1cccc([N+](=O)[O-])c1	inactive	
C[C@]12CC[C@@H]3c4ccc(O)cc4C[C@@H](CCCCCCCCCS(=O)CCCC(F)(F)C(F)(F)F)C3[C@@H]1CC[C@@H]2O (stereo partly specified)	inactive	
CC(C)(C)C1CCC(=NNC(=O)c2cc(-c3ccccc3)n[nH]2)CC1 (stereo unspecified)	inactive	
NCCC(=O)c1ccccc1N	inactive	
O=C1OCCN1C(=O)[C@H]1[C@H](c2ccc(Cl)cc2)C(c2cccc(Cl)c2)=NN1c1ccc(Br)cc1	inactive	
Oc1ccc(CNc2ccccc2O)cc1	inactive	
O=c1[nH]c2cccnc2n1-c1ccc([N+](=O)[O-])cc1	inactive	
